Results: PubChem BioAssay (Tox21)
“And” between values parts separate entries of the source, which are not always exact repeats. Identical values can stand only once. Unmarked numbers belong to inactive results. A call without a number means that no potency is given here. The source made the active and inactive calls. Unless noted, calls come from the whole dose curve; as a rule, active = well fitted curve in the direction sought with a large enough effect in the repeat runs; inconclusive = weak or mixed curves; inactive = no such curve, though single readings can be large; an effect the other way counts as inactive or inconclusive.

What was measured:
[1] = qHTS assay to identify small molecule antagonists of the thyroid receptor (TR) signaling pathway (AID 743065); note: nearly all actives have a fitted effect of over 55% in size; note: potency is the fitted concentration of half-maximal effect
In short: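 GH3.TRE-Luc rat pituitary cells (two TREs driving luciferase) were dosed with compound, then stimulated with 1 nM T3 (final) for 23.5 h at 37 C. ONE-Glo luminescence was the read-out, with CellTiter-Fluor fluorescence as the cytotoxicity counter-screen.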

[2] = system: thyroid hormone receptor (rat, GH3 cells); experiment: qHTS assay to identify small molecule agonists of the thyroid receptor (TR) signaling pathway (AID 743066; calls by dose curve)
[3] = qHTS assay to identify small molecule antagonists of the estrogen receptor alpha (ER-alpha) signaling pathway - cell viability counter screen (AID 743074; calls by dose curve;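 note: HEK293 cells carrying ER-alpha-UAS-bla reporter stimulated with 17beta-estradiol; nearly all actives have a fitted effect of over 45% in size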)
[4] = target: Estrogen receptor (Homo sapiens) (UniProt P03372); experiment: qHTS assay to identify small molecule agonists of the estrogen receptor alpha (ER-alpha) signaling pathway (AID 743075; calls by dose curve;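 note: HEK293 GripTite cells with ER-alpha and UAS-driven beta-lactamase reporter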; note: potency is the fitted concentration of half-maximal effect)
Estrogen receptor (Homo sapiens), sequence (P03372 whole entry, looked up): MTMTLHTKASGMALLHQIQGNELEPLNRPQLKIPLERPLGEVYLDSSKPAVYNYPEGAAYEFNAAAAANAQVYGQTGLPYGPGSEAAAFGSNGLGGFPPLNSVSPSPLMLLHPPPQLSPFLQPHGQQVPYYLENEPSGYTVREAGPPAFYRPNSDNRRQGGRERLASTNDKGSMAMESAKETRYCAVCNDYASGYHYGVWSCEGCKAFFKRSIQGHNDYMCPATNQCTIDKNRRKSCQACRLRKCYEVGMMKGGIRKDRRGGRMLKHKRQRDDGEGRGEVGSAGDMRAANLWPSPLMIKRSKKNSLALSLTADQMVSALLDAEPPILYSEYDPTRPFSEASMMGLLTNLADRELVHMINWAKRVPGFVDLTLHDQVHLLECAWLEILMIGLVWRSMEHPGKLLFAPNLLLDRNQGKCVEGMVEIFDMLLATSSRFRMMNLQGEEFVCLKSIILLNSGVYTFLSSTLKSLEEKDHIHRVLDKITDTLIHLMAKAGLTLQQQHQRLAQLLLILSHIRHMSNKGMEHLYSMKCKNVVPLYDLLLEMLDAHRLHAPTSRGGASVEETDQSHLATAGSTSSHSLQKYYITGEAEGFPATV

[5] = target: Estrogen receptor (Homo sapiens) (UniProt P03372); experiment: qHTS assay to identify small molecule agonists of the estrogen receptor alpha (ER-alpha) signaling pathway using the BG1 cell line (AID 743079); details: BG1Luc4E2 cells, ERE-luciferase agonist, 22 h; activation: at 70.3 µM (top of the series); note: nearly all actives have a fitted effect of over 20% in size; note: potency is the fitted concentration of half-maximal effect
[6] = qHTS assay to identify small molecule antagonists of the estrogen receptor alpha (ER-alpha) signaling pathway using the BG1 cell line (AID 743080; calls by dose curve;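 note: BG1 cells stimulated with 17beta-estradiol alongside compound; nearly all actives have a fitted effect of over 25% in size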; note: potency is the fitted concentration of half-maximal effect)
In short: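 After 5 days in phenol-red-free 10% charcoal-stripped FBS medium, BG1-Luc-4E2 cells were seeded, left 24 h at 37 C, co-treated with compounds and 17beta-estradiol for 21.5 h, then assayed for viability and luciferase.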

[7] = qHTS assay to identify small molecule antagonists of the estrogen receptor alpha (ER-alpha) signaling pathway using the BG1 cell line - cell viability counter screen (AID 743081);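 note: compound given together with 17beta-estradiol as the ER stimulus; nearly all actives have a fitted effect of over 45% in size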
Aromatase (Homo sapiens) = Aromatase (Homo sapiens) (UniProt P11511); experiment: qHTS assay to identify aromatase inhibitors (AID 743083); note: nearly all actives have a fitted effect of over 55% in size; note: potency is the fitted concentration of half-maximal effect
Aromatase (Homo sapiens), sequence (P11511 whole entry, looked up): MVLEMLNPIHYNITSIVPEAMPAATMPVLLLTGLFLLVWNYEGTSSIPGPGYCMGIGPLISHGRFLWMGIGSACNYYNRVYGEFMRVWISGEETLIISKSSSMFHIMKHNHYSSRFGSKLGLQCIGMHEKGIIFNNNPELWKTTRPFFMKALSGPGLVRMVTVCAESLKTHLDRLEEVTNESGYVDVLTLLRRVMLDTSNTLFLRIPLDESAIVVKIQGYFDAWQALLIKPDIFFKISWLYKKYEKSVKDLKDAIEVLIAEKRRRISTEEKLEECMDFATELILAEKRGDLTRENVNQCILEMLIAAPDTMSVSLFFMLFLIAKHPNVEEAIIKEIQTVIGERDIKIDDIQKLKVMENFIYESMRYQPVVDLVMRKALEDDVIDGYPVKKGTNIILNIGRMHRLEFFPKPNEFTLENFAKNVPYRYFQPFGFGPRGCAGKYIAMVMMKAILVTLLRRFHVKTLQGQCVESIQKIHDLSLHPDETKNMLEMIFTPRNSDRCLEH

[8] = qHTS assay to identify aromatase inhibitors - cell viability counter screen (AID 743084);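 note: cells stimulated with testosterone during compound exposure; nearly all actives have a fitted effect of over 55% in size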; note: potency is the fitted concentration of half-maximal effect
[9] = target: Aryl hydrocarbon receptor (Homo sapiens) (UniProt P35869); experiment: qHTS assay to identify small molecule that activate the aryl hydrocarbon receptor (AhR) signaling pathway (AID 743085); note: nearly all actives have a fitted effect of over 15% in size; note: potency is the fitted concentration of half-maximal effect;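 for activation: HG2L7.5c1 human HepG2 liver cells with stably integrated DRE-driven firefly reporter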
Aryl hydrocarbon receptor (Homo sapiens), sequence (P35869 whole entry, looked up): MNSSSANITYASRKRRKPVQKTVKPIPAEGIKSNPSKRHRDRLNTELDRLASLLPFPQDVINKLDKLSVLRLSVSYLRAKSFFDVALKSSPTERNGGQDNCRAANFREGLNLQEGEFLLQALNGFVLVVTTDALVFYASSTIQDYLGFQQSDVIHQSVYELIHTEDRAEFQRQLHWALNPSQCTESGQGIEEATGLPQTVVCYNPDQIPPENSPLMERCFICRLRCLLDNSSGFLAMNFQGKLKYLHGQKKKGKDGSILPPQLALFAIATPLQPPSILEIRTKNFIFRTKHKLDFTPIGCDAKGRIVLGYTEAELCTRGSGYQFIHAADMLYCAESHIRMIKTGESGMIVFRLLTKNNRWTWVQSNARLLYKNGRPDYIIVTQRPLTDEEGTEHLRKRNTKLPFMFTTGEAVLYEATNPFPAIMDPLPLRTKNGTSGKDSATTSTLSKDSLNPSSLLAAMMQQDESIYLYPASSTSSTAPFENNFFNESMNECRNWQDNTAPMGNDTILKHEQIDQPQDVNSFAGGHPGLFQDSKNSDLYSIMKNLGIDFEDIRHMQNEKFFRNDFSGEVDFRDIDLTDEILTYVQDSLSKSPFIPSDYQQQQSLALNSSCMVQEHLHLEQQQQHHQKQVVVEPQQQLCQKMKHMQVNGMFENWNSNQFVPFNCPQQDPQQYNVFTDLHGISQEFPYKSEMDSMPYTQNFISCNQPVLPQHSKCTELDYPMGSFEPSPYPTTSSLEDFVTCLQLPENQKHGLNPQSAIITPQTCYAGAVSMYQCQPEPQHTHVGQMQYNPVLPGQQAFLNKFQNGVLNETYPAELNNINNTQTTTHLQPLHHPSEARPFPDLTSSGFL
In short: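 Reporter assay in engineered HepG2 line HG2L7.5c1, whose plasmid carries twenty dioxin responsive elements upstream of firefly luciferase. Treatment lasted 24 h at 37C; ONE-Glo luminescence gauged induction.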

[10] = qHTS assay to identify small molecule that activate the aryl hydrocarbon receptor (AhR) signaling pathway - cell viability counter screen (AID 743086); note: nearly all actives have a fitted effect of over 45% in size; note: potency is the fitted concentration of half-maximal effect
In short: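 HepG2-AhR-luc (HG2L7.5c1) cells, 4000/well, treated 24 h at 37 C with compound; viability measured as CellTiter-Fluor fluorescence after 30 min in the same wells as the luciferase read.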

[11] = target: Peroxisome proliferator-activated receptor gamma (Homo sapiens) (UniProt P37231); experiment: qHTS assay to identify small molecule agonists of the peroxisome proliferator-activated receptor gamma (PPARg) signaling pathway (AID 743094; active = well fitted activation curve with a large enough effect in the signal ratio in the repeat runs, not every such curve was filed as active; inconclusive = weak or mixed curves, or effect the other way; inactive = no such curve, though single readings can be large or run the other way; the % refers to the signal ratio; note: potency is the fitted concentration of half-maximal effect)
Peroxisome proliferator-activated receptor gamma (Homo sapiens), sequence (P37231 whole entry, looked up): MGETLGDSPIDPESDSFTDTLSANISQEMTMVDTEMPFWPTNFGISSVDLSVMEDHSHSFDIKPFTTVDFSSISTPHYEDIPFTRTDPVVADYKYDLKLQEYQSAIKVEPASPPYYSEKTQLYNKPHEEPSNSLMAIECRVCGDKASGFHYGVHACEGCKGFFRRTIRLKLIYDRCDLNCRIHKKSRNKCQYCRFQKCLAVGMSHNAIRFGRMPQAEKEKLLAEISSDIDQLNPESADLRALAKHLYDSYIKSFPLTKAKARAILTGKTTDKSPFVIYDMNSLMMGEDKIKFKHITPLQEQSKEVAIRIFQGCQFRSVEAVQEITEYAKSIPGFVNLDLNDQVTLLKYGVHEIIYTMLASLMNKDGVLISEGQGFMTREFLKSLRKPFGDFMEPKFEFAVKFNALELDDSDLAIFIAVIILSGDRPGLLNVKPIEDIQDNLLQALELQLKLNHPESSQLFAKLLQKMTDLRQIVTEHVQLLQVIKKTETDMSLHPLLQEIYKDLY
In short: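 Compounds dissolved in DMSO were added to PPARg UAS-bla HEK293H cells for 17 h at 37C, and reporter expression was quantified by fluorescence intensity after 1 h with LiveBLAzer B/G FRET substrate.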

[12] = qHTS assay to identify small molecule phospholipidosis (PLD) inducers (AID 1259344; active = well fitted curve in the direction sought with a large enough effect; inconclusive = small, poorly fitted or top-dose-only effect, or another doubt; inactive = no such curve, though single readings can be large; an effect the other way counts as inactive or inconclusive)
In short: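 Quantitative HTS in HepG2: compound plus LipidTOX Red dye for 24 h, paraformaldehyde fixation with Hoechst 33342, widefield high-content imaging; amiodarone as positive and DMSO as negative control.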

[13] = target: Nuclear receptor subfamily 1 group I member 2 (Rattus norvegicus) (UniProt Q9R1A7); experiment: Rat pregnane X receptor (rPXR) activation by small molecules, qHTS assay (AID 1346983); details: rPXR luciferase reporter cells, One-Glo luminescence, 24 h; max activation: stronger effect = higher value; note: nearly all actives have a fitted effect of over 20% in size; note: potency is the fitted concentration of half-maximal effect
Nuclear receptor subfamily 1 group I member 2 (Rattus norvegicus), sequence (Q9R1A7 whole entry, looked up): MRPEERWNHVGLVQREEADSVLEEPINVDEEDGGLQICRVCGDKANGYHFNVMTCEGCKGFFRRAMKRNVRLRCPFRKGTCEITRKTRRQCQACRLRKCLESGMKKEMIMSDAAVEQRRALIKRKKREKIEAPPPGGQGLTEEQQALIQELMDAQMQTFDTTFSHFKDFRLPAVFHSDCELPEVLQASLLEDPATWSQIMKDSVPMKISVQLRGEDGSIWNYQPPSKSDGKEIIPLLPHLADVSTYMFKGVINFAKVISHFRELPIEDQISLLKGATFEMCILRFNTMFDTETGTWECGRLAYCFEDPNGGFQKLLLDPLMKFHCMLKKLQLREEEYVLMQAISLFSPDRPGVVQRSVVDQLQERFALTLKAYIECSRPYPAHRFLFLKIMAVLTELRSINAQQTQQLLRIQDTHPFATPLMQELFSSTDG
In short: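 Cell-based rPXR activation assay: rPXR cells, 2,000 per well, rested 5hr at 37 C, then exposed to compounds in DMSO for 24 hr at 37 C. Luciferase activity read by One-Glo luminescence after 30 min at room temperature.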

[14] = target: Nuclear receptor subfamily 1 group I member 2 (Homo sapiens) (UniProt O75469); experiment: CYP3A4 induction through human pregnane X receptor (PXR) by small molecules, qHTS assay (AID 1346984); note: nearly all actives have a fitted effect of over 40% in size; note: potency is the fitted concentration of half-maximal effect
In short: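 Readings come from a luciferase reporter: DPX-2 cells, which are HepG2 cotransfected with PXR and a CYP3A4-promoter construct, were exposed to test compounds for 24 h at 37C before One-Glo detection.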

[15] = target: Nuclear receptor subfamily 1 group I member 2 (Homo sapiens) (UniProt O75469); experiment: Human pregnane X receptor (PXR) activation by small molecules, qHTS assay (AID 1346985); note: nearly all actives have a fitted effect of over 40% in size; note: potency is the fitted concentration of half-maximal effect
In short: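 DPX-2 cells (HepG2 co-transfected with a PXR response element and a CYP3A4-promoter luciferase construct) were seeded at 2,000 per well, rested 5 hr at 37C, then exposed to DMSO-dissolved compounds for 24 hr. Activation was read as luciferase luminescence.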

[16] = qHTS assay to identify small molecule antagonists of the thyroid receptor (TR) signaling pathway - cell viability counter screen (AID 743064); note: nearly all actives have a fitted effect of over 50% in size; note: potency is the fitted concentration of half-maximal effect
In short: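 Same-well viability check: GH3.TRE-Luc cells stimulated with 1 nM T3 alongside test compound for 23.5 h, followed by CellTiter-Fluor fluorescence.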

[17] = target: Estrogen receptor (Homo sapiens) (UniProt P03372); experiment: qHTS assay to identify small molecule antagonists of the estrogen receptor alpha (ER-alpha) signaling pathway (AID 743069; active = well fitted curve in the direction sought with a large enough effect in the signal ratio in the repeat runs, not every such curve was filed as active; inconclusive = weak or mixed curves, or effect the other way; inactive = no such curve, though single readings can be large or run the other way; the % refers to the signal ratio)
In short: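 Reporter cells (ER-alpha-bla, HEK293 background) are conditioned overnight in stripped-serum medium (2% charcoal-stripped FBS). Compound and 17beta-estradiol exposure runs 18 hr at 37C, 5% CO2.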

SMILES	Potency [1]	Potency [2]	Potency [3]	Potency [4]	Potency [5]	Potency [6]	Potency [7]	Potency (Aromatase (Homo sapiens))	Potency [8]	Potency [9]	Potency [10]	Potency [11]	Potency [12]	max activation [13] [%]	Potency [14]	Potency [15]	Potency [16]	Potency [17]	Potency [13]	activation [5]
O=P(O)(O)OC[C@H](O)CO	inactive	inactive	inactive	inactive	inactive	inactive	inactive	inactive	inactive	inactive	inactive	inactive	inactive	-3.61	inactive	inactive				
CC(=O)Nc1c(I)c(C(=O)N[C@H]2C(O)O[C@H](CO)[C@@H](O)[C@@H]2O)c(I)c(N(C)C(C)=O)c1I (stereo not given in full)			inactive	inactive	inactive	inactive	inactive	inactive	inactive	inactive	inactive	inactive	inactive	-3.77	inactive	inactive	inactive	inactive		
Cn1c(=O)c2c(ncn2CCOC(=O)C(C)(C)Oc2ccc(Cl)cc2)n(C)c1=O	inactive	inactive	inactive	inactive	inactive	29.8 µM (active)	inactive	inactive	inactive	inactive	inactive		inactive	-1.7	inactive	inactive		inactive		
CCCCC[C@H](O)/C=C/[C@H]1[C@H](O)CC(=O)[C@@H]1CCCCCCC(=O)O			inactive	inactive	inactive		inactive	inactive	inactive	inactive	inactive		inactive	-0.783	inactive	inactive	inactive			
C=CCNC1=C2C[C@@H](C)C[C@H](OC)[C@H](O)[C@@H](C)/C=C(\C)[C@H](OC(N)=O)[C@@H](OC)/C=C\C=C(/C)C(=O)NC(=CC1=O)C2=O	0.335 µM (active)	inactive	inactive	inactive		0.237 µM (active)		inactive		inactive	inactive		inactive	-14.2	inactive	6.31 µM (active)				
CC(=O)N[C@@H]1C(O[C@H]2O[C@H](C(=O)O)C(O)[C@H](O)[C@H]2O)[C@H](O)[C@@H](CO)O[C@H]1O[C@@H]1C(C(=O)O)O[C@@H](O[C@H]2[C@H](O)[C@@H](CO)OC(O)[C@@H]2NC(C)=O)[C@H](O)[C@H]1O (stereo not given in full)	inactive	inactive	inactive	inactive	inactive		inactive	inactive	inactive		inactive	inactive	inactive	-1.09	inactive	inactive		inactive		
CC1=C(/C=C/C(C)=C/C=C/C(C)=C/C=C/C=C(C)/C=C/C=C(C)/C=C/C2=C(C)C(=O)CCC2(C)C)C(C)(C)CCC1=O	inactive	inactive	inactive	26.8 µM [inconclusive] (active)	5.31 µM (active)			inactive	inactive	inactive	inactive	inactive	inactive	-3.2	inactive	inactive		inactive		
[O]=[Bi][O][Bi]=[O]	inactive	inactive	inactive				inactive	inactive	inactive		inactive		inactive	-2.85	inactive	inactive				
CC1(C)S[C@@H]2[C@H](NC(=O)C(C(=O)O)c3ccsc3)C(=O)N2[C@H]1C(=O)O (stereo not given in full)			inactive	inactive	inactive	inactive	inactive	inactive	inactive	inactive	inactive	inactive	inactive	-6.29	inactive	inactive		inactive		
O=C(O)CN(CC(=O)O)CC1=CC2C(=CC1=O)Oc1cc(O)c(CN(CC(=O)O)CC(=O)O)cc1C21OC(=O)c2ccccc21 (stereo not given)	inactive	inactive		inactive		inactive		inactive					inactive	0.33	inactive	inactive				
O=C(COc1ccc(Cl)cc1)OCCNC12CC3CC(CC(C3)C1)C2			inactive	inactive	inactive		inactive	inactive	inactive	inactive	inactive	inactive	inactive	-5.06	inactive	inactive		inactive		
CN1c2cc(O)c(N=NC(N)=O)cc2CC1S(=O)(=O)O (stereo not given)	inactive	inactive	inactive				inactive	inactive		inactive		inactive	inactive	0.153	inactive	inactive				
CNC(=O)c1c(I)c(C(=O)NCC(=O)Nc2c(I)c(C(=O)O)c(I)c(C(=O)NCCO)c2I)c(I)c(N(C)C(C)=O)c1I	inactive	inactive	inactive				inactive				inactive		inactive	-3.62	inactive		inactive			
CCOC(=O)C1=C(COCCN)NC(C)=C(C(=O)OC)C1c1ccccc1Cl (stereo not given)			inactive				inactive	29.8 µM (active) and 9.44 µM (active)	inactive	inactive	23.7 µM (active)		inactive	3.61	8.91 µM (active)	8.91 µM (active)				
CCOc1ccc(N=Nc2ccc(N)cc2N)cc1	10.6 µM (active)	inactive	inactive					inactive	21.1 µM (active)			inactive	inactive		inactive	inactive			3.16 µM (active)	
CN1CCC(OC(=O)C(Oc2ccc(Cl)cc2)Oc2ccc(Cl)cc2)CC1		inactive	inactive	inactive	inactive	inactive	inactive	inactive	inactive	inactive	inactive	inactive	inactive	-4.17	inactive	inactive		inactive		

SMILES	Potency [1]	Potency [2]	Potency [3]	Potency [4]	Potency [5]	Potency [6]	Potency [7]	Potency (Aromatase (Homo sapiens))	Potency [8]	Potency [9]	Potency [10]	Potency [11]	Potency [12]	max activation [13] [%]	Potency [14]	Potency [15]	Potency [16]	Potency [17]	Potency [13]	activation [5]
Cc1cc(C(=O)NNCc2ccccc2)no1			inactive	inactive	5.07 µM (active)		inactive	inactive	inactive		inactive	inactive	inactive	-1.39	inactive	inactive				
CNCC(O)c1ccc(OC(=O)C(C)(C)C)c(OC(=O)C(C)(C)C)c1 (stereo not given)		inactive	inactive	inactive	inactive	inactive		inactive	inactive	inactive	inactive	inactive	inactive	0.121	inactive	inactive		inactive		
O=C(OC1C[C@@H]2CC3C[C@H](C1)N2CC3=O)c1c[nH]c2ccccc12 (stereo not given in full)	29.8 µM (active)		inactive	inactive	inactive			inactive	inactive			inactive	inactive	6.05	inactive	inactive		inactive		
CC(=O)Nc1ccc(NC(=S)NC(=O)c2ccc(C(C)(C)C)cc2)cc1	2.66 µM (active)	inactive	inactive				inactive	inactive	inactive	1.5 µM (active)	inactive	inactive	inactive	-2.69	inactive		8.41 µM (active)			
CCCCCCCCCCCCCCCCCC(=O)OC[C@@H](O)[C@H]1OC[C@H](O)[C@H]1O	inactive	inactive	inactive				inactive	inactive	inactive		inactive	inactive	inactive	-0.713	inactive	inactive				
CCCCCCCCCCCC(=O)N(CCO)CCO		inactive	inactive	inactive	inactive	inactive	inactive	inactive	inactive	inactive	inactive	inactive	inactive	-2.62	inactive	inactive				
Oc1cc(O)cc(O)c1		inactive	inactive				inactive	inactive	inactive	inactive	inactive	inactive	inactive	-1.47	inactive	inactive				
N#CC(c1ccc(Cl)cc1)c1c(Cl)cc(-n2ncc(=O)[nH]c2=O)cc1Cl (stereo not given)	3.76 µM (active)			inactive	inactive		inactive	inactive	inactive	inactive			inactive	12.6	inactive	inactive				
CCN(CC)Cc1cc(Nc2ccnc3cc(Cl)ccc23)ccc1O			inactive					inactive		inactive	inactive		inactive	-2.52	inactive	inactive				
CC(C)NCC(O)COc1ccccc1-n1cccc1 (stereo not given)	inactive	inactive	inactive				inactive	inactive	inactive	inactive	inactive	inactive	inactive	1.86	inactive	inactive				
CCCCC(=O)O[C@H]1CC[C@H]2[C@@H]3CCc4cc(O)ccc4[C@H]3CC[C@]12C			inactive	0.0006 µM [inconclusive] (active)		inactive	inactive	inactive	inactive	inactive	inactive	inactive	inactive	-1.73	inactive	inactive				61.2% (active)
CCCCC/C=C\C/C=C\C/C=C\CCCCC(=O)O		inactive	inactive				inactive	inactive	inactive	inactive	inactive		inactive	-0.879	inactive	inactive				
CCCCC(C)(O)C/C=C/[C@H]1[C@H](O)CC(=O)[C@@H]1CCCCCCC(=O)OC (stereo not given in full)	inactive	inactive	inactive				inactive	inactive	inactive		inactive	inactive	inactive	-4.82	inactive	inactive				
Cn1c(O)c(N=NC(N)=S)c2ccccc21	29.8 µM (active)		inactive	inactive	inactive					1.06 µM (active)	2.98 µM (active)	21.3 µM (active)	inactive	1.06	inactive	14.1 µM (active)				
C=Cc1c(C)c2cc3nc(cc4[nH]c(cc5nc(cc1[nH]2)C(C)=C5CCC(=O)OC)c(CCC(=O)O)c4C)[C@@]1(C)C3=CC=C(C(=O)OC)[C@H]1C(=O)OC		inactive	inactive	inactive	inactive	inactive		inactive			inactive	inactive	inactive	-3.53	inactive	inactive				
CC1CCC(NC(=O)N(CCCl)N=O)CC1 (stereo not given)	inactive	inactive	inactive	inactive	26.6 µM (active)		inactive	inactive	inactive		inactive	inactive	inactive		inactive		inactive		5.01 µM (active)	
